# Test results taken from PubChem BioAssay (NCI).
# The panel holds about 83,000 compounds, 20% with a hit somewhere; the sample as a whole holds those more often.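 Assay: single dose, 48 h. Readout: percent growth (0 = no net growth; negative = cell death). Active: <10.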 A number with no mark means an inactive call. Calls of active or inactive are those of the source.
# Tested on: HL-60(TB) leukemia
# Test: NCI-60 one-dose screen, 48 h (100 = growth as untreated, 0 = no growth, -100 = all killed)
# Settings: 10 µM unless noted
row,SMILES,growth
1,CCOC(=O)c1cc(/C(=N\O)c2cc(OC)c(OC)c(OC)c2)n2cc(C)cc(C)c12,9.42% (active)
2,NNc1ncccn1,103%
3,NNC(=O)NO,94.4%
4,O=C(CSc1nnc(-c2cc3c([nH]c4ccccc43)c(-c3cccc(O)c3)n2)n1-c1ccccc1)c1ccccc1,56.2%
5,C=C(C)[C@@H]1CC[C@]2(C)[C@H](C(=O)C=C3[C@@H]4C[C@](C)(C(=O)N5CCN(C)CC5)CC[C@]4(C)CC[C@]32C)[C@@]1(C)CCC#N,-22% [100 µM] (active)
6,C/C(=N\NC(=O)CSc1nc2ccccc2c(=O)n1CCc1ccc(S(N)(=O)=O)cc1)c1ccccn1,33.8%
7,COc1c2ccoc2c(/C=C/C=O)c2oc(-c3ccccc3)cc(=O)c12,7.67% (active)
8,CCS(=O)(=O)c1ncnc2nc[nH]c12,101%
9,O=C(NCCNC(c1ccccc1)C(NCCNC(=O)c1ccccc1)c1ccccc1)c1ccccc1 (configuration not stated),68.3%
10,Cn1c2ccccc2c2c3[nH]c(=O)[nH]c(=O)c3c3c4ccccc4n(C)c3c21,48.9%
11,COc1cc(NC(=O)CCSc2nc3ccccc3c(=O)n2Cc2ccccc2)cc(OC)c1OC,104%
12,COc1ccc(Cc2cnc(NC(=O)c3ccc4c(c3)OCCO4)s2)cc1,-42.1% (active)
13,Cc1ccc(-c2nc(/C=N/Nc3cc(C)nc4ccc(Cl)cc34)c(C)o2)cc1,-19.6% (active)
14,COc1ccc(-c2[nH]ncc2/C=C/c2cc(C(F)(F)F)[nH]c(=O)n2)cc1,92%
15,CCNc1nc2c(cnn2C)c(=O)[nH]1,94.3%
16,COC(=O)C1(NC(=O)CNC(=O)OCc2ccccc2)CCCC1,90.4%
17,COC(=O)[C@]12CC[C@@H](C)[C@H](C)[C@@H]1C1=CC[C@@H]3[C@@]4(C)C(C=O)=C[C@@](C)(CO)[C@@H]4[C@H](O)C[C@@]3(C)[C@]1(C)CC2,-14.4% (active)
18,COC(=O)/C=C1\Sc2cc(F)ccc2NC1=O,97.7%
19,O=[N+]([O-])c1ccccc1C(O)Cc1ccc2ccccc2n1 (configuration not stated),107%

row,SMILES,growth
1,O=c1c2ccccc2n(CC(O)CN2CCCC2)c2c(Br)cccc12 (configuration not stated),82.3%
2,O=S(=O)(NCCNc1cc(-c2cn(-c3ccccc3)nc2-c2cccc(O)c2)ccn1)c1ccc(F)cc1,6.88% (active)
3,O=[N+]([O-])c1ccc(Sc2ncccn2)c([N+](=O)[O-])c1,-31.8% (active)
4,Oc1cccc(-c2nc(N3CCOCC3)c3c4c(sc3n2)CCCC4)c1,74.7%
5,COc1ccc(C2C(C#N)=C(N)Oc3c2sc2c(F)cccc32)cc1 (configuration not stated),-29% (active)
6,Cc1ccc(/C=C/c2c(C(=O)/C=C/c3ccccc3)c(C)nc3ccccc23)cc1,14.8%
7,Nc1nc2c(c(=O)[nH]1)C1(C(=O)Nc3ccccc31)c1c(nc(N)[nH]c1=O)N2,108%
8,O=[N+]([O-])c1cc(S(=O)(=O)Nc2ccccc2)ccc1Cl,71.3%
9,COc1cc2c(cc1OC)C(C)N(S(N)(=O)=O)CC2 (configuration not stated),72.2%
10,O=c1cc(-c2ccc(OCc3ccccc3)cc2)oc2c(I)c(OCc3ccccc3)cc(OCc3ccccc3)c12,117%
11,CCOC(=O)c1cnc2c(C)cccc2c1Nc1ccc(C(C)=O)cc1,-43.5% (active)
12,Cc1ccc(C(=O)NCCCNc2nccc(-n3ccc4cccnc43)n2)cc1,105%
13,CN1CCN(Cc2ccc(C(=O)Nc3cncc(C#Cc4cnc5cccnn45)c3)cc2C(F)(F)F)CC1,1.37% (active)
14,COC(=O)c1nc(-c2ccccc2)oc1S(=O)(=O)n1nc(C)cc1N,7.17% (active)
15,CCCc1n(Cc2ccc3ccccc3c2)cc[n+]1Cc1ccc2ccccc2c1,-53.1% (active)
16,CC(C)(C)[Si](C)(C)OC1[C@@H](O[Si](C)(C)C(C)(C)C)[C@@H](CNC(=O)NC(=O)NC(=O)CI)O[C@H]1n1cnc2c(NC(=O)Nc3ccccc3)ncnc21 (some centres not stated),-67.1% (active)
17,COc1ccc(NC(=O)Nc2ccc(-c3ccc(OC)c(OC)c3)nc2C)cc1,85.7%
18,COc1cc2c(c(O)c1Br)C(=O)c1c(O)cc(C[C@H](C)O)cc1[C@H]2[C@H]1c2cc(C[C@H](C)O)cc(O)c2C(=O)c2c1cc(OC)c(Br)c2O,-28% (active)
